Results published in PubChem BioAssay (Tox21).
Records with an inconclusive call do not appear. Activity calls are given as the source filed them. Unless noted, calls come from the whole dose curve; as a rule, active = well fitted curve in the direction sought with a large enough effect in the repeat runs; inconclusive = weak or mixed curves; inactive = no such curve, though single readings can be large; an effect the other way counts as inactive or inconclusive.

Experiments:
[1] = qHTS assay to identify small molecule antagonists of the sonic hedgehog signaling (Shh) pathway (AID 1259369; calls by dose curve; note: nearly all actives have a fitted effect of over 45% in size)
In short: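 Luminescence readout: firefly Luc under Gli1 response element in 3T3Gli1-Luc cells (NIH/3T3 clone). Antagonist mode, stimulation by conditioned medium; compound exposure 24hr at 37 C, 5% CO2.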

[2] = target: Estrogen receptor beta (Homo sapiens) (UniProt Q92731); experiment: qHTS assay to identify small molecule agonists of the estrogen receptor beta (ER-beta) signaling pathway (AID 1259377; active = well fitted activation curve with a large enough effect in the signal ratio in the repeat runs, not every such curve was filed as active; the % refers to the signal ratio)
Estrogen receptor beta (Homo sapiens), sequence (Q92731 whole entry, looked up): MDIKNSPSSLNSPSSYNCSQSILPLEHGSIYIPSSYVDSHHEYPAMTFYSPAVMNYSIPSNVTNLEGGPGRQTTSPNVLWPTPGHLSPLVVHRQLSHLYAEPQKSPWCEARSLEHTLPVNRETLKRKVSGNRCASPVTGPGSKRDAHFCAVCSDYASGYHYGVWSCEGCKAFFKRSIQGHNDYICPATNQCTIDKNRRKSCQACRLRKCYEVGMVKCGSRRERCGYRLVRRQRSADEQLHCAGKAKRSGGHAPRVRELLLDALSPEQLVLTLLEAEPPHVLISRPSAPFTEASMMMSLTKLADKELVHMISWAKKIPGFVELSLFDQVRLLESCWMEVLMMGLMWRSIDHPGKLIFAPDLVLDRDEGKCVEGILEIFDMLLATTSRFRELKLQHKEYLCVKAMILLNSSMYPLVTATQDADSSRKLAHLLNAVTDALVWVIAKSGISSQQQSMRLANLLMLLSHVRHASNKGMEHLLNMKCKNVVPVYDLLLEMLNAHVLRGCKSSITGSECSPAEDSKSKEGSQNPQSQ
In short: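 Read-out: beta-lactamase FRET fluorescence. Cell line: ER-beta-UAS-bla HEK293T in 2% charcoal-stripped FBS. Exposure: 16 hr at 37C. Substrate step: 2 h at room temperature.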

[3] = target: Estrogen receptor beta (Homo sapiens) (UniProt Q92731); experiment: qHTS assay to identify small molecule antagonists of the estrogen receptor beta (ER-beta) signaling pathway (AID 1259378; active = well fitted inhibition curve with a large enough effect in the signal ratio in the repeat runs, not every such curve was filed as active; the % refers to the signal ratio)
In short: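 ER-beta-UAS-bla HEK293T (GripTite) cells in 2% charcoal-stripped FBS medium were preincubated 6 hr at 37C, dosed with compound, then stimulated with 1 nM E2 (final) for 16 hr; beta-lactamase reporter read by B/G FRET fluorescence after 2 hr substrate loading.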

[4] = qHTS assay to identify small molecule agonists of the androgen receptor (AR) signaling pathway in the presence of an antagonist - cell viability counter screen (AID 1259379);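 note: MDA-kb2 human breast cancer cells carrying an MMTV luciferase reporter; series mostly up to about 92 µM; nearly all actives have a fitted effect of over 25% in size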
In short: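 Viability counter screen: CellTiter-Fluor fluorescence, measured in the same wells as the luciferase read-out. MDA-kb2 cells, 3,000/well, with nilutamide at 3.0uM final and compounds at 15 concentrations, 16 hr at 37C, 0% CO2.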

[5] = qHTS assay to identify small molecule agonists of the estrogen receptor beta (ER-beta) signaling pathway - cell viability counter screen (AID 1259380); note: nearly all actives have a fitted effect of over 30% in size
In short: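 Luminescence read-out (CellTiter-Glo, 30 min, room temp) taken in the same wells as the beta-lactamase reporter assay; ER-beta-UAS-bla HEK293T cells exposed to DMSO-dissolved compounds for 16 hr at 37C in 2% charcoal-stripped FBS medium.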

[6] = qHTS assay to identify small molecule antagonists of the estrogen receptor beta (ER-beta) signaling pathway - cell viability counter screen (AID 1259382); note: series mostly up to about 92 µM; nearly all actives have a fitted effect of over 55% in size
In short: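 Luminescent ATP read-out (CellTiter-Glo, 30 min, RT) taken in the same wells as the bla reporter assay. HEK293T ER-beta-UAS-bla cells in 2% charcoal-stripped FBS were exposed to compounds with 1nM E2 for 16 hr at 37C.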

[7] = target: Estrogen receptor (Homo sapiens) (UniProt P03372); experiment: qHTS assay to identify small molecule agonists of the estrogen receptor alpha (ER-alpha) signaling pathway in the presence of an antagonist (AID 1259383; calls by dose curve; note: top concentration of the series differs between compounds; nearly all actives have a fitted effect of over 15% in size)
Estrogen receptor (Homo sapiens), sequence (P03372 whole entry, looked up): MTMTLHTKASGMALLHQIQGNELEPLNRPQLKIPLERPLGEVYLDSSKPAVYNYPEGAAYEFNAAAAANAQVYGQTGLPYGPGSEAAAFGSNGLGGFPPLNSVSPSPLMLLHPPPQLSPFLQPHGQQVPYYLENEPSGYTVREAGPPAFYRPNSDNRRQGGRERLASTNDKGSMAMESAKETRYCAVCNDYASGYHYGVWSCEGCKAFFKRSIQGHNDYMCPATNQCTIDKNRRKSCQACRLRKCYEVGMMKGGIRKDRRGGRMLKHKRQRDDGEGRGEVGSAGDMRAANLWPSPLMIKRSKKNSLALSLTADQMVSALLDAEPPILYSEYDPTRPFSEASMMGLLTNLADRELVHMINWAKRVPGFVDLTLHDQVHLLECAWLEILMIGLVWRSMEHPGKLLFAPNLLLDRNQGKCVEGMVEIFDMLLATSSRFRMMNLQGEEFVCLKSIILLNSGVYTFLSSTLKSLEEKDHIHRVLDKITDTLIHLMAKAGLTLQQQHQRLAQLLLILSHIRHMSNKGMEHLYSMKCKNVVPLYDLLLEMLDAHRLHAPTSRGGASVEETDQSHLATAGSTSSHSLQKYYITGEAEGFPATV
In short: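 Luciferase luminescence (ONE-Glo, 30min at room temperature) measured in VM7Luc4E2 cells after 22hr compound exposure at 15 concentrations, with 10.0nM ICI-182,780 final present; cells express endogenous ER-alpha and carry four EREs upstream of luciferase.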

[8] = qHTS assay to identify small molecule agonists or antagonists of the thyroid stimulating hormone receptor (TSHR) signaling pathway - wild type cell line counter screen (AID 1259384; calls by dose curve)
In short: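 Wild-type HEK293 cells were plated 18 h at 37 C/5% CO2, pin-dosed with compound plus Ro20-1724 medium, held 30 min at room temperature, then given cAMP-d2 and anti-cAMP-cryptate; fluorescence was read after 1 h. Fifteen concentrations, triplicate.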

[9] = qHTS assay to identify small molecule agonists of the estrogen receptor alpha (ER-alpha) signaling pathway in the presence of an antagonist - cell viability counter screen (AID 1259386);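 note: series mostly up to about 92 µM; cells exposed to compounds for 22 h at 37 °C before the viability read; nearly all actives have a fitted effect of over 30% in size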
In short: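 Read-out: CellTiter-Fluor fluorescence after 1hr reagent incubation, measured in the same wells as the luciferase readout. VM7Luc4E2 cells were exposed to 15 compound concentrations with 10.0nM ICI-182,780 for 22hr at 37C.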

[10] = target: Progesterone receptor (Homo sapiens) (UniProt P06401); experiment: qHTS assay to identify small molecule agonists of the progesterone receptor (PR) signaling pathway (AID 1346784; calls by dose curve; note: nearly all actives have a fitted effect of over 30% in size)
Progesterone receptor (Homo sapiens), sequence (P06401 whole entry, looked up): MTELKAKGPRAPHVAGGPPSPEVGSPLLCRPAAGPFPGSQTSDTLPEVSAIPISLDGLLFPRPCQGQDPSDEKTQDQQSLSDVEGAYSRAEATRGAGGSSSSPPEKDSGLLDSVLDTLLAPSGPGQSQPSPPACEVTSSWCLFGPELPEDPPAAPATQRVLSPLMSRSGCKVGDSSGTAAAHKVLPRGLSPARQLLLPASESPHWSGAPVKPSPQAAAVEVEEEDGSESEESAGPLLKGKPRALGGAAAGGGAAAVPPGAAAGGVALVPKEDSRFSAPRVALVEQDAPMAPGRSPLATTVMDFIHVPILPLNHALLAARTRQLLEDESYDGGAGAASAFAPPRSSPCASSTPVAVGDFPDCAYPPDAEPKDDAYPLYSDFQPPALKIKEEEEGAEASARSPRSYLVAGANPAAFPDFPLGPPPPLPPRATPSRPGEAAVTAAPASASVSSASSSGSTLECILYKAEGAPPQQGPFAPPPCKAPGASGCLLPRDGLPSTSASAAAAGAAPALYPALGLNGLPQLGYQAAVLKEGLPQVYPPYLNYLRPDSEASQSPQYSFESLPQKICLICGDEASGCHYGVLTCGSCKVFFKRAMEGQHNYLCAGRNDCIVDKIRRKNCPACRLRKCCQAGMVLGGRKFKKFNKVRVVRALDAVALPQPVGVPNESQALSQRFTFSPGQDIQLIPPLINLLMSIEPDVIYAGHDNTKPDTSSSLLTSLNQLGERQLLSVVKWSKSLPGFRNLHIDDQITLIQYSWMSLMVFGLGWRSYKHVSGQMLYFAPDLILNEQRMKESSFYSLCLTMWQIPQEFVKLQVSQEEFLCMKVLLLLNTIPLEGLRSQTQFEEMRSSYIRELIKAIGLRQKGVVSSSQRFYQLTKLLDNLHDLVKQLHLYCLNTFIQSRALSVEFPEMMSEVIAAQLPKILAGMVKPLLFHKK
In short: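 Compounds were tested for PR agonism in HEK 293T cells bearing a beta-lactamase gene under UAS control. Treatment lasted 16 hr at 37C; signal came from fluorescence of a FRET substrate.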

[11] = target: Progesterone receptor (Homo sapiens) (UniProt P06401); experiment: qHTS assay to identify small molecule antagonists of the progesterone receptor (PR) signaling pathway (AID 1346795; active = well fitted inhibition curve with a large enough effect in the signal ratio in the repeat runs, not every such curve was filed as active; the % refers to the signal ratio)
In short: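 In HEK293T cells bearing the PR-UAS-bla reporter, compound effects on promegestone-driven (1 nM) beta-lactamase expression are assessed after 16 hr using a fluorescent FRET substrate incubated 2 hr at room temperature.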

[12] = qHTS assay to identify small molecule antagonists of the progesterone receptor (PR) signaling pathway - cell viability counter screen (AID 1346798); note: series mostly up to about 92 µM; nearly all actives have a fitted effect of over 50% in size
In short: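 Following a 4 hr attachment, PR-UAS-bla HEK293T cells in charcoal-stripped FBS medium were exposed to compounds with R5020 for 16 hr; CellTiter-Glo was added and luminescence read after 30 min at room temperature.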

[13] = qHTS assay to identify small molecule agonists of the progesterone receptor (PR) signaling pathway - cell viability counter screen (AID 1346799; calls by dose curve; note: nearly all actives have a fitted effect of over 45% in size)
In short: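 Here, 3,000 PR-UAS-bla HEK293T cells per well were treated with compounds for 16 hr after a 6 hr preincubation at 37C and 5% CO2; cell viability is the CellTiter-Glo luminescence signal.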

[14] = qHTS assay to identify small molecule antagonists of the TGF-beta/Smad signaling pathway - cell viability counter screen (AID 1346824); note: nearly all actives have a fitted effect of over 50% in size
In short: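 SBE-bla HEK 293T cells were plated overnight at 37 C, then given compounds in DMSO plus TGF-beta1 (added as 0.25 ng/mL solution) for 5 hr. After the bla read, CellTiter-Glo was added to the same wells and luminescence read after 30 min at room temperature.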

[15] = qHTS assay to identify small molecule agonists of the TGF-beta/Smad signaling pathway - cell viability counter screen (AID 1346829); note: top concentration of the series differs between compounds; nearly all actives have a fitted effect of over 45% in size
In short: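 HEK 293T SBE-bla line, 5 hr compound exposure at 37 C, multiplexed CellTiter-Glo viability read by luminescence.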

[16] = target: Thyrotropin-releasing hormone receptor (Homo sapiens) (UniProt P34981); experiment: qHTS assay to identify small molecule antagonists of the thyrotropin-releasing hormone receptor (TRHR) signaling pathway (AID 1346877; active = well fitted inhibition curve with a large enough effect in the repeat runs, not every such curve was filed as active; note: series mostly up to about 51 µM)
Thyrotropin-releasing hormone receptor (Homo sapiens), sequence (P34981 whole entry, looked up): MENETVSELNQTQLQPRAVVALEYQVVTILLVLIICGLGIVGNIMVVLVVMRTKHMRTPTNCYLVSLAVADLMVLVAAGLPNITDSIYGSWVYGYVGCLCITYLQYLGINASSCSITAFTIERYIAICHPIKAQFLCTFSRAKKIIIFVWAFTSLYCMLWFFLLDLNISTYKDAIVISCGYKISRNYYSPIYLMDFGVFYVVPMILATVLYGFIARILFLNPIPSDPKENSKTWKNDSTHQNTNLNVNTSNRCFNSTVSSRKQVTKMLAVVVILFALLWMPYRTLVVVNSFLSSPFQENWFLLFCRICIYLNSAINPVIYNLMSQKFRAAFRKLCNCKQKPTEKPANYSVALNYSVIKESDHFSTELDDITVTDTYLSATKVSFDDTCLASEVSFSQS
In short: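 HEK293/TRHR cells, 18 h, 37 °C; Ca2+ dye 2 h; cpd 5 min RT; TRH 1 nM final; fluorescence read 3 min, 1 s intervals; 15 concs, triplicate.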

[17] = target: Thyrotropin-releasing hormone receptor (Homo sapiens) (UniProt P34981); experiment: qHTS assay to identify small molecule agonists of the thyrotropin-releasing hormone receptor (TRHR) signaling pathway (AID 1346891; calls by dose curve; note: series mostly up to about 58 µM)
In short: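 Screening of agonists relied on calcium signalling in HEK293 cells expressing human TRHR: dye loading 2 h at 37 °C preceded compound addition and a 3-min fluorescence time course.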

[18] = target: Thyrotropin receptor (Homo sapiens) (UniProt P16473); experiment: qHTS assay to identify small molecule antagonists of the thyroid stimulating hormone receptor (TSHR) signaling pathway (AID 1259385; calls by dose curve; note: nearly all actives have a fitted effect of over 20% in size)
Thyrotropin receptor (Homo sapiens), sequence (P16473 whole entry, looked up): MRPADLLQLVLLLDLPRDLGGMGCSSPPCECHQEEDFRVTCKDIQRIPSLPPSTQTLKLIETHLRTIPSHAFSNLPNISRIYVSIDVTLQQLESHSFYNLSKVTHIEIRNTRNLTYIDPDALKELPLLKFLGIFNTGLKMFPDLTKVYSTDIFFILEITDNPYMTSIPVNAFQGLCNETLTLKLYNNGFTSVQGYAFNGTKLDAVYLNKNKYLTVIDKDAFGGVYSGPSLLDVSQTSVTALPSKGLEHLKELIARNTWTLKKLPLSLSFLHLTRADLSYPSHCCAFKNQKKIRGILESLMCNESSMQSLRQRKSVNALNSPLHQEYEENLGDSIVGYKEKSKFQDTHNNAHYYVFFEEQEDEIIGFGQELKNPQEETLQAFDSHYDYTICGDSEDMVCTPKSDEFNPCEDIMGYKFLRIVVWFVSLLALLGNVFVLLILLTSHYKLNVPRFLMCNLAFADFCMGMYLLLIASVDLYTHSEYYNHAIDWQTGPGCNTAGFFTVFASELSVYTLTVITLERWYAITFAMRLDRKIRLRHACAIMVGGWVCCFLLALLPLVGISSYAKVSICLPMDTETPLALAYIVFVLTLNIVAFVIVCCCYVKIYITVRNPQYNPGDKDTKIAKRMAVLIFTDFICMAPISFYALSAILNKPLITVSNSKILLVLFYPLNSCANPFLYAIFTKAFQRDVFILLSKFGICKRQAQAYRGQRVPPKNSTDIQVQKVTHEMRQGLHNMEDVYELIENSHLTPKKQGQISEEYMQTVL
In short: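 TSHR-HEK293 cells were plated and held 18 h at 37C/5% CO2, then given compound plus Ro20-1724 and stimulated with TSH at 1.5 ng/mL final. After 30 min at room temperature, cAMP was detected with cAMP-d2/anti-cAMP-cryptate (1 h) by fluorescence.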

[19] = qHTS assay to identify small molecule agonists of the TGF-beta/Smad signaling pathway (AID 1346859; active = well fitted activation curve with a large enough effect in the signal ratio in the repeat runs, not every such curve was filed as active; the % refers to the signal ratio; note: series mostly up to about 77 µM)
In short: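 Each well held 4,000 SBE-bla HEK 293T cells incubated overnight before compound addition; 5 hr later the cleavable FRET substrate went on for 2 hr at room temperature, and fluorescence was read at two emissions.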

[20] = target: Androgen receptor (Homo sapiens) (UniProt P10275); experiment: qHTS assay to identify small molecule agonists of the androgen receptor (AR) signaling pathway in the presence of an antagonist (AID 1259381; calls by dose curve; note: nearly all actives have a fitted effect of over 15% in size)
Androgen receptor (Homo sapiens), sequence (P10275 whole entry, looked up): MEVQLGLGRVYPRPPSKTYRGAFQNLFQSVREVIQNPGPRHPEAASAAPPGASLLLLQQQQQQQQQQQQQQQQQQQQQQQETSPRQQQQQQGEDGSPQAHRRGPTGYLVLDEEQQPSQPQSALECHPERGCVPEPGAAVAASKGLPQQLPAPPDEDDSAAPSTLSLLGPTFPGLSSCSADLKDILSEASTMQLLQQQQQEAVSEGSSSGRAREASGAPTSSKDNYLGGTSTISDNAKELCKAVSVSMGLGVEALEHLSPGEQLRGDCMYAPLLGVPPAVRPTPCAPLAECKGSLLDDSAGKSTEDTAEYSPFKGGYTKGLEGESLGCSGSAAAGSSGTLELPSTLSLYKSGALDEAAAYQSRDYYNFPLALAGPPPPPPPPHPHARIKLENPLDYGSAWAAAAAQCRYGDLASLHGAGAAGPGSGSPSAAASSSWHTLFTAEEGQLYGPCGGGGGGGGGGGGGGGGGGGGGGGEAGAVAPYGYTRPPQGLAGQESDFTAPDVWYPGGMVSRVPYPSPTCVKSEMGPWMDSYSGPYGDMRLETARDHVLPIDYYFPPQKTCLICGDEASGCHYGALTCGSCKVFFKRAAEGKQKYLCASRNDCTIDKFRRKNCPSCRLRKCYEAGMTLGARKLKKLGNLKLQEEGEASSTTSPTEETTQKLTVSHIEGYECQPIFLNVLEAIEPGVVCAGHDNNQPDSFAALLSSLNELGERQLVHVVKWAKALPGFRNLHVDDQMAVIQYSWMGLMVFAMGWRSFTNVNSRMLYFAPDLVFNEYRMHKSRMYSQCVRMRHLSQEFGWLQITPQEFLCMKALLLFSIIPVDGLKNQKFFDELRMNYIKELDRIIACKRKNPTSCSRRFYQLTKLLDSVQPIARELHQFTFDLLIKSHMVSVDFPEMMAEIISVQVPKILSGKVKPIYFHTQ
In short: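 Luciferase read-out (ONE-Glo, 30min room temperature) in MDA-kb2 MMTV-reporter cells; agonist mode run in presence of AR antagonist nilutamide, 3.0uM final. Compounds tested as 15-point series, 16hr exposure at 37C, 0% CO2.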
% is set by controls: 0 for no effect and ±100 for the full control effect.

CCCOc1ccccc1-c1nc2n[nH]nc2c(=O)[nH]1
inactive: Potency [1] | outcome [2] | Potency [3] | Potency [4] | Potency [5] | Potency [6] | Potency [7] | outcome [8] | outcome [9] | Potency [10] | Potency [11] | Potency [12] | Potency [13] | outcome [14] | outcome [15] | outcome [16] | outcome [17]

CC(C)(C)CC(C)(C)N
inactive: Potency [1] | outcome [2] | Potency [3] | Potency [4] | Potency [5] | Potency [6] | Potency [7] | Potency [18] | outcome [9] | Potency [12] | Potency [13] | outcome [14] | outcome [15] | outcome [19]

CC(C)(C)N(CCO)CCO
inactive: Potency [1] | outcome [2] | Potency [3] | Potency [4] | Potency [5] | Potency [6] | Potency [7] | outcome [8] | Potency [18] | outcome [9] | Potency [10] | Potency [11] | Potency [12] | Potency [13] | outcome [14] | outcome [15] | outcome [19] | outcome [16] | outcome [17]

CC(C)CCCCCCN
inactive: Potency [1] | outcome [2] | Potency [3] | Potency [4] | Potency [5] | Potency [20] | Potency [6] | Potency [7] | Potency [18] | outcome [9] | Potency [10] | Potency [11] | Potency [12] | Potency [13] | outcome [14] | outcome [15] | outcome [19] | outcome [16] | outcome [17]

O=c1[nH]c2ccccc2c(=O)n1CCCl
inactive: Potency [1] | outcome [2] | Potency [3] | Potency [4] | Potency [5] | Potency [20] | Potency [6] | outcome [8] | Potency [18] | outcome [9] | Potency [10] | Potency [11] | Potency [12] | Potency [13] | outcome [14] | outcome [15] | outcome [19] | outcome [16] | outcome [17]

COc1cccc(Br)c1
inactive: Potency [1] | outcome [2] | Potency [3] | Potency [4] | Potency [5] | Potency [20] | Potency [6] | Potency [7] | Potency [18] | outcome [9] | Potency [10] | Potency [11] | Potency [12] | Potency [13] | outcome [14] | outcome [15] | outcome [19] | outcome [16] | outcome [17]

NCC[C@H](O)C(=O)N[C@@H]1C[C@H](N)[C@@H](O[C@H]2O[C@H](CN)[C@@H](O)[C@H](O)[C@H]2O)[C@H](O)[C@H]1O[C@H]1O[C@H](CO)[C@@H](O)[C@H](N)[C@H]1O
inactive: activity change, negative = inhibition [1] 22.5% [at 0.349 µM] | activation [2] 0.597% [at 0.348 µM] | activity, negative = inhibition [3] -5.02% [at 0.349 µM] | activity change, negative = cytotoxicity [4] 1.61% [at 0.35 µM] | activity change, negative = cytotoxicity [5] 1.09% [at 0.349 µM] | activation [20] 0.148% [at 0.349 µM] | activity change, negative = cytotoxicity [6] 1.11% [at 0.349 µM] | activation [7] 1.1% [at 0.349 µM] | cAMP activity change [8] -0.997% [at 0.349 µM] | activity change, negative = inhibition [18] 0.0742% [at 0.349 µM] | activity change, negative = cytotoxicity [9] 0.765% [at 0.349 µM] | activation [10] 0.26% [at 0.349 µM] | activity change, negative = inhibition [11] 2.43% [at 0.348 µM] | activity change, negative = cytotoxicity [12] 0.454% [at 0.348 µM] | activity change, negative = cytotoxicity [13] 8.45% [at 0.349 µM] | viability change, negative = cytotoxic [14] -7.43% [at 0.29 µM] | activity change, negative = cytotoxicity [15] -7.72% [at 0.29 µM] | activation [19] 5.03% [at 0.29 µM] | activity, negative = inhibition [16] 2.62% [at 0.194 µM] | activation [17] -0.0262% [at 0.218 µM]
